Measured values from publication PMC7862700, “An all-to-all approach to the identification of sequence-specific readers for epigenetic DNA modifications on cytosine”.

Assays:
Assay in all cases: DAPPL (digital affinity profiling via proximity ligation, sequencing); 10 mM Tris-HCl pH 7.5, 50 mM NaCl, 1 mM DTT, 4% glycerol, room temperature, 30 min; GST-TFs on glutathione beads, 16-mer random dsDNA library, 0.1% formaldehyde crosslink after washing; high values mean tight binding
[1] = target: SPI1 (Homo sapiens, UniProt P17947 1-270); details: protein: recombinant; tags: N-terminal GST; dsDNA, one strand shown
Procedure, shortened: (§1)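 GST fusions of human transcription factors were expressed in yeast and captured with glutathione beads. Once given DNA barcodes and pooled alongside a tag-only sample, they were incubated for 30 min at room temperature with 200 nmole of a random double-stranded 16-mer DNA library in Tris/NaCl/DTT/glycerol buffer, then washed, crosslinked (0.1% formaldehyde), proximity-ligated, PCR-amplified and sequenced on an Illumina NextSeq500. The binding signal of each hexamer is its read frequency for a factor divided by its frequency for the tag-only sample.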

[2] = target: T1, ELK3 (Homo sapiens, UniProt P41970 1-407); details: protein: recombinant; tags: N-terminal GST; dsDNA, one strand shown
T1 sequence: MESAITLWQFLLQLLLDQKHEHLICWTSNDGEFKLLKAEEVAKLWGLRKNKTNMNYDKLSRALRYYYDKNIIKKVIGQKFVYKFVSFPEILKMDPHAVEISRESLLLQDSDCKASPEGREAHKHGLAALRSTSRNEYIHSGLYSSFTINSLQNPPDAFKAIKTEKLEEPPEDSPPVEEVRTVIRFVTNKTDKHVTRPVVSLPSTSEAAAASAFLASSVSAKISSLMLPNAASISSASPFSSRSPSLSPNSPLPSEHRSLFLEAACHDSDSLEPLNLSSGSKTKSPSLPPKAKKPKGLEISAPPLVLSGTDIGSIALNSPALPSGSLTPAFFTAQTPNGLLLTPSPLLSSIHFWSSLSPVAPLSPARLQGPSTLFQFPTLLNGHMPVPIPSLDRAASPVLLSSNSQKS
Procedure, shortened: as §1

[3] = target: HSF1 (Homo sapiens, UniProt Q00613 1-529); details: protein: recombinant; tags: N-terminal GST; chain copies: 3; dsDNA, one strand shown
Procedure, shortened: as §1

[4] = target: T2, SPIC (Homo sapiens, UniProt Q8N5J4 1-248); details: protein: recombinant; tags: N-terminal GST; dsDNA, one strand shown
T2 sequence: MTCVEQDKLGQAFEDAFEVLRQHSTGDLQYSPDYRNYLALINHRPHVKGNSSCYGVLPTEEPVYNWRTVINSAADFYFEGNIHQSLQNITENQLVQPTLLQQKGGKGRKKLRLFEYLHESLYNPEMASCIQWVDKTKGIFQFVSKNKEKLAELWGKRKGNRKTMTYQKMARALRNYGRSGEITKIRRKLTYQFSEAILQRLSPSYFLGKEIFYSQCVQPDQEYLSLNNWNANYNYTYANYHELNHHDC
Procedure, shortened: as §1

[5] = target: CRX (Homo sapiens, UniProt O43186 1-299); details: protein: recombinant; tags: N-terminal GST; dsDNA, one strand shown
Procedure, shortened: as §1

[6] = target: T3, ELF5 (Homo sapiens, UniProt Q9UKW6-2 1-255); details: protein: recombinant; tags: N-terminal GST; dsDNA, one strand shown
T3 sequence: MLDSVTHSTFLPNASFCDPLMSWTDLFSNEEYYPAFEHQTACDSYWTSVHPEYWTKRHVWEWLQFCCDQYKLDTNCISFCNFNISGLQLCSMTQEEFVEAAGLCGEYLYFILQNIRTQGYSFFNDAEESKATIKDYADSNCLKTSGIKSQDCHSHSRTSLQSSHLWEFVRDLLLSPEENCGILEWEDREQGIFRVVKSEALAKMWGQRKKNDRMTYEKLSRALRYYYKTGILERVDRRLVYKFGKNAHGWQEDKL
Procedure, shortened: as §1

[7] = target: T4, FLI1 (Homo sapiens, UniProt Q01543 1-452); details: protein: recombinant; tags: N-terminal GST; dsDNA, one strand shown
T4 sequence: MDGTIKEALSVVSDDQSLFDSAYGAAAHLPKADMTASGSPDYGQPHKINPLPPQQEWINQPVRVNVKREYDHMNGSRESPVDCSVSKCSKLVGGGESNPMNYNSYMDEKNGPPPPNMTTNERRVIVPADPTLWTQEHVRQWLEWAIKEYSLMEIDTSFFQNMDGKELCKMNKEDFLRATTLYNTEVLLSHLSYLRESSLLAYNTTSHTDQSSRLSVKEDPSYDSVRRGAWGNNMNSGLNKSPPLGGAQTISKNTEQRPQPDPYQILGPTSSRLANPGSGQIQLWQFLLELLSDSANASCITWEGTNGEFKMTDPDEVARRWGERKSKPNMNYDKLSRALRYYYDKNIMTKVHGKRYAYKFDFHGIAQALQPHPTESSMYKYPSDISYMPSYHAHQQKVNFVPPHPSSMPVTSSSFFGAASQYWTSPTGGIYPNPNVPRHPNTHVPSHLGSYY
Procedure, shortened: as §1

Sequence of CRX (O43186 whole entry): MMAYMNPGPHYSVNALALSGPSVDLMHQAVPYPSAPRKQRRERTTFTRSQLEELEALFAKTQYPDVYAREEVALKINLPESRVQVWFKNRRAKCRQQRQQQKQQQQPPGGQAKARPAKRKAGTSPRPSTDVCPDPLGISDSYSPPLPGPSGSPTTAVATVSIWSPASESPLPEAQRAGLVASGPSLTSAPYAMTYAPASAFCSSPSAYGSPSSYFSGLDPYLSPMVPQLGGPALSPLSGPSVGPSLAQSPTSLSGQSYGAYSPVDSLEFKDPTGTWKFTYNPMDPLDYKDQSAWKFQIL
Sequence of HSF1 (Q00613 whole entry): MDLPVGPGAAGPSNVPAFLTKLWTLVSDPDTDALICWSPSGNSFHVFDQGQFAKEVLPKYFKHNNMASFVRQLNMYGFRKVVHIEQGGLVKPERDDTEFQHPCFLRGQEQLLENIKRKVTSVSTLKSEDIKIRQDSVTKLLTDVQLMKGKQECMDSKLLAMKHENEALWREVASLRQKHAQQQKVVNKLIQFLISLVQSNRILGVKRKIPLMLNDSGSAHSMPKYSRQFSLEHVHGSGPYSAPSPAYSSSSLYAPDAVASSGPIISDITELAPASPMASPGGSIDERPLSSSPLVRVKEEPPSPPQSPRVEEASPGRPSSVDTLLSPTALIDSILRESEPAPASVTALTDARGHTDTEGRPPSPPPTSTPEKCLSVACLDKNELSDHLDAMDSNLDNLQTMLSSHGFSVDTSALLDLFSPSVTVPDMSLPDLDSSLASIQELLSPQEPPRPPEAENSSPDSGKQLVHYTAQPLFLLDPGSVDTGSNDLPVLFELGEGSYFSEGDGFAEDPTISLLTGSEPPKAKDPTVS

AAGATC
binding signal [1]: 1.04 fold enrichment (6-mer frequency, TF over GST control)
binding signal [2]: 1.02 fold enrichment (6-mer frequency, TF over GST control)
binding signal [3]: 1.35 fold enrichment (6-mer frequency, TF over GST control)
binding signal [4]: 1.19 fold enrichment (6-mer frequency, TF over GST control)
binding signal [5]: 1.37 fold enrichment (6-mer frequency, TF over GST control)
binding signal [6]: 1 fold enrichment (6-mer frequency, TF over GST control)

GAGCTT
binding signal [2]: 1.02 fold enrichment (6-mer frequency, TF over GST control)
binding signal [3]: 1.2 fold enrichment (6-mer frequency, TF over GST control)
binding signal [4]: 1.09 fold enrichment (6-mer frequency, TF over GST control)
binding signal [5]: 1.43 fold enrichment (6-mer frequency, TF over GST control)

CGAAGG
binding signal [3]: 1.31 fold enrichment (6-mer frequency, TF over GST control)
binding signal [4]: 1.08 fold enrichment (6-mer frequency, TF over GST control)

TGAAAT
binding signal [1]: 1.02 fold enrichment (6-mer frequency, TF over GST control)
binding signal [3]: 1.02 fold enrichment (6-mer frequency, TF over GST control)
binding signal [4]: 1.01 fold enrichment (6-mer frequency, TF over GST control)
binding signal [5]: 1.03 fold enrichment (6-mer frequency, TF over GST control)

TAGCGT
binding signal [3]: 1.04 fold enrichment (6-mer frequency, TF over GST control)
binding signal [4]: 1.02 fold enrichment (6-mer frequency, TF over GST control)
binding signal [5]: 1.15 fold enrichment (6-mer frequency, TF over GST control)

CCCAAA
binding signal [1]: 1.15 fold enrichment (6-mer frequency, TF over GST control)
binding signal [2]: 1.1 fold enrichment (6-mer frequency, TF over GST control)
binding signal [3]: 1.13 fold enrichment (6-mer frequency, TF over GST control)
binding signal [4]: 1.04 fold enrichment (6-mer frequency, TF over GST control)
binding signal [5]: 1.13 fold enrichment (6-mer frequency, TF over GST control)
binding signal [6]: 1.06 fold enrichment (6-mer frequency, TF over GST control)

TCAAGT
binding signal [1]: 1.06 fold enrichment (6-mer frequency, TF over GST control)
binding signal [2]: 1.13 fold enrichment (6-mer frequency, TF over GST control)
binding signal [3]: 1.08 fold enrichment (6-mer frequency, TF over GST control)
binding signal [4]: 1.12 fold enrichment (6-mer frequency, TF over GST control)
binding signal [5]: 1.12 fold enrichment (6-mer frequency, TF over GST control)

TGACGG
binding signal [7]: 1.01 fold enrichment (6-mer frequency, TF over GST control)
binding signal [1]: 1.02 fold enrichment (6-mer frequency, TF over GST control)
binding signal [6]: 1.06 fold enrichment (6-mer frequency, TF over GST control)

CATTAA
binding signal [1]: 1.04 fold enrichment (6-mer frequency, TF over GST control)
binding signal [3]: 1.36 fold enrichment (6-mer frequency, TF over GST control)
binding signal [4]: 1.08 fold enrichment (6-mer frequency, TF over GST control)
binding signal [5]: 1.92 fold enrichment (6-mer frequency, TF over GST control)

CCCCTA
binding signal [1]: 1.08 fold enrichment (6-mer frequency, TF over GST control)
binding signal [2]: 1.38 fold enrichment (6-mer frequency, TF over GST control)
binding signal [3]: 1.02 fold enrichment (6-mer frequency, TF over GST control)
binding signal [4]: 1.25 fold enrichment (6-mer frequency, TF over GST control)
binding signal [5]: 1.15 fold enrichment (6-mer frequency, TF over GST control)
binding signal [6]: 1.1 fold enrichment (6-mer frequency, TF over GST control)

TAGTAG
binding signal [3]: 1.2 fold enrichment (6-mer frequency, TF over GST control)
binding signal [4]: 1.02 fold enrichment (6-mer frequency, TF over GST control)
binding signal [5]: 1.25 fold enrichment (6-mer frequency, TF over GST control)

AGCAAA
binding signal [1]: 1.04 fold enrichment (6-mer frequency, TF over GST control)
binding signal [2]: 1.04 fold enrichment (6-mer frequency, TF over GST control)
binding signal [3]: 1.18 fold enrichment (6-mer frequency, TF over GST control)
binding signal [5]: 1.05 fold enrichment (6-mer frequency, TF over GST control)
binding signal [6]: 1 fold enrichment (6-mer frequency, TF over GST control)

AGAAGT
binding signal [1]: 1.24 fold enrichment (6-mer frequency, TF over GST control)
binding signal [2]: 1.11 fold enrichment (6-mer frequency, TF over GST control)
binding signal [3]: 1.45 fold enrichment (6-mer frequency, TF over GST control)
binding signal [4]: 1.19 fold enrichment (6-mer frequency, TF over GST control)
binding signal [6]: 1.1 fold enrichment (6-mer frequency, TF over GST control)

AGAAAA
binding signal [1]: 1.11 fold enrichment (6-mer frequency, TF over GST control)
binding signal [2]: 1 fold enrichment (6-mer frequency, TF over GST control)
binding signal [3]: 2.39 fold enrichment (6-mer frequency, TF over GST control)
binding signal [4]: 1.04 fold enrichment (6-mer frequency, TF over GST control)
binding signal [5]: 1.27 fold enrichment (6-mer frequency, TF over GST control)
binding signal [6]: 1.02 fold enrichment (6-mer frequency, TF over GST control)

CTAGCG
binding signal [1]: 1.15 fold enrichment (6-mer frequency, TF over GST control)
binding signal [3]: 1.3 fold enrichment (6-mer frequency, TF over GST control)
binding signal [4]: 1.03 fold enrichment (6-mer frequency, TF over GST control)
binding signal [5]: 1.06 fold enrichment (6-mer frequency, TF over GST control)
binding signal [6]: 1.07 fold enrichment (6-mer frequency, TF over GST control)

TCGTAT
binding signal [1]: 1.02 fold enrichment (6-mer frequency, TF over GST control)
binding signal [2]: 1.01 fold enrichment (6-mer frequency, TF over GST control)
binding signal [3]: 1.06 fold enrichment (6-mer frequency, TF over GST control)
binding signal [4]: 1.06 fold enrichment (6-mer frequency, TF over GST control)
binding signal [5]: 1.09 fold enrichment (6-mer frequency, TF over GST control)
binding signal [6]: 1.01 fold enrichment (6-mer frequency, TF over GST control)

CATAAT
binding signal [1]: 1 fold enrichment (6-mer frequency, TF over GST control)
binding signal [3]: 1.37 fold enrichment (6-mer frequency, TF over GST control)
binding signal [4]: 1.24 fold enrichment (6-mer frequency, TF over GST control)
binding signal [5]: 1.93 fold enrichment (6-mer frequency, TF over GST control)

AGCGAT
binding signal [1]: 1.07 fold enrichment (6-mer frequency, TF over GST control)
binding signal [2]: 1.23 fold enrichment (6-mer frequency, TF over GST control)
binding signal [3]: 1.1 fold enrichment (6-mer frequency, TF over GST control)
binding signal [4]: 1.11 fold enrichment (6-mer frequency, TF over GST control)
binding signal [5]: 1.29 fold enrichment (6-mer frequency, TF over GST control)

GGGGCT
binding signal [4]: 1.01 fold enrichment (6-mer frequency, TF over GST control)
binding signal [5]: 1.11 fold enrichment (6-mer frequency, TF over GST control)

GTCTAT
binding signal [1]: 1.03 fold enrichment (6-mer frequency, TF over GST control)
binding signal [2]: 1.04 fold enrichment (6-mer frequency, TF over GST control)
binding signal [4]: 1.18 fold enrichment (6-mer frequency, TF over GST control)
binding signal [6]: 1.08 fold enrichment (6-mer frequency, TF over GST control)

TGCAGC
binding signal [1]: 1.02 fold enrichment (6-mer frequency, TF over GST control)
binding signal [2]: 1.07 fold enrichment (6-mer frequency, TF over GST control)
binding signal [4]: 1.22 fold enrichment (6-mer frequency, TF over GST control)

AGTGCA
binding signal [1]: 1.47 fold enrichment (6-mer frequency, TF over GST control)
binding signal [2]: 1.13 fold enrichment (6-mer frequency, TF over GST control)
binding signal [4]: 1.21 fold enrichment (6-mer frequency, TF over GST control)
binding signal [6]: 1.1 fold enrichment (6-mer frequency, TF over GST control)

GCGAAA
binding signal [1]: 1.02 fold enrichment (6-mer frequency, TF over GST control)
binding signal [3]: 1.26 fold enrichment (6-mer frequency, TF over GST control)

AGTCCC
binding signal [1]: 1.26 fold enrichment (6-mer frequency, TF over GST control)
binding signal [2]: 1.01 fold enrichment (6-mer frequency, TF over GST control)
binding signal [4]: 1.06 fold enrichment (6-mer frequency, TF over GST control)
binding signal [6]: 1.06 fold enrichment (6-mer frequency, TF over GST control)

CGCGCC
binding signal [2]: 1.05 fold enrichment (6-mer frequency, TF over GST control)
binding signal [4]: 1.23 fold enrichment (6-mer frequency, TF over GST control)
binding signal [6]: 1.03 fold enrichment (6-mer frequency, TF over GST control)
